Data on four compounds can be found in PubChem BioAssay (EPA / NIEHS).

Test [1] can be described thus: ATG_DR4_LXR_CIS: Attagene CIS-FACTORIAL HepG2 Assay for human Liver X Receptor (LXR), DR4 submotif (AID 2282929). The following applies: HepG2 Attagene DR4 cis-reporter, mRNA transcription; AC50: actives raise or lower the signal unless noted; outcome: actives raise or lower the signal unless noted. A digest of the protocol:
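Cells were transfected with multiple reporter transcription units, exposed to chemicals for 24 hours, then lysed for RNA. Reporter mRNA induction was measured by RT-PCR with capillary electrophoresis detection and fitted in both directions relative to DMSO.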

Test [2] concerns the target Aryl hydrocarbon receptor (Homo sapiens) (UniProt P35869). Description: ATG_Ahr_CIS: Attagene CIS-FACTORIAL HepG2 Assay for human Aryl Hydrocarbon Receptor (Ahr) (AID 2282930). The note with it: HepG2 AhR cis-factorial reporter transcription; actives raise or lower the signal. An outline of the steps:
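Following 24 h of chemical dosing, transfected HepG2 liver cells with cis-driven reporter units were lysed for RNA; reporter mRNA was quantified via RT-PCR and capillary electrophoresis, and responses fitted bidirectionally from DMSO.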

A short description of test [3]: ATG_AP_1_CIS: Attagene CIS-FACTORIAL HepG2 Assay for human Activator Protein 1 (AP-1) (AID 2282931). The note with it: HepG2 Attagene cis-factorial AP-1 reporter mRNA; actives raise or lower the signal. An outline of the steps: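 Endogenous transcription-factor activity in human HepG2 liver cells is read through a cis-promoter reporter transcript, sampled 24 h after dosing. Detection uses RT-PCR with capillary electrophoresis; values come from bidirectional fitting relative to DMSO.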

A short description of test [4]: ATG_AP_2_CIS: Attagene CIS-FACTORIAL HepG2 Assay for human Activator Protein 2 (AP-2) (AID 2282932). The note with it: HepG2 AP-2 cis-reporter, Attagene transcription factor profiling; AC50: actives raise or lower the signal unless noted; outcome: actives raise or lower the signal unless noted. An outline of the steps:
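HepG2 cells were transiently transfected with multiple cis-promoter reporter transcription units and dosed for 24 h. Reporter mRNA was measured by RT-PCR with capillary electrophoresis fluorescence; bidirectional fits relative to DMSO baseline.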

Test [5] can be described thus: ATG_BRE_CIS: Attagene CIS-FACTORIAL HepG2 Assay for human Bone Morphogenetic Protein (BMP) Response Element (BRE) (AID 2282933). The following applies: HepG2 BMP response element reporter, Attagene transcription factor profiling; actives raise or lower the signal. An outline of the steps:
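Gain- or loss-of-signal was derived by bidirectional fitting against DMSO controls. The signal came from reporter mRNA, measured by RT-PCR and capillary electrophoresis, in HepG2 cells transiently carrying multiple reporter units and dosed for 24 h.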

In test [6] the target is Transcription factor E2F1 (Homo sapiens) (UniProt Q01094). Description: ATG_E2F_CIS: Attagene CIS-FACTORIAL HepG2 Assay for human E2F Transcription Factor 1 (AID 2282935). The note with it: HepG2 Attagene cis-reporter, E2F reporter RNA transcripts; actives raise or lower the signal. A digest of the protocol: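 HepG2 cells transiently transfected with multiplexed cis-element reporter units, dosed for 24 h. Reporter mRNA measured by RT-PCR, 6-FAM primer-extension labeling, HpaI digestion and capillary electrophoresis; bidirectional fit versus DMSO baseline.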

A short description of test [7]: ATG_M_61_CIS: Attagene CIS-FACTORIAL HepG2 Assay for M61 Transcription Factor (Internal Marker) (AID 2282937). The note with it: HepG2 Attagene CIS-FACTORIAL M61 internal marker reporter; actives raise or lower the signal. An outline of the steps: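 Cells were transfected with reporter units under cis-regulatory promoters, treated with chemicals for 24 h, then lysed for RNA. Reporter transcripts were quantified by RT-PCR and capillary electrophoresis, and activity was fitted bidirectionally against DMSO.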

A short description of test [8]: ATG_EGR_CIS: Attagene CIS-FACTORIAL HepG2 Assay for human Early Growth Response 1 (EGR1) (AID 2282938). The note with it: HepG2 Attagene CIS-FACTORIAL EGR reporter mRNA; actives raise or lower the signal. A digest of the protocol: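 Endogenous TF activity in HepG2 liver cells was gauged through cis-promoter reporter constructs transiently transfected. After 24 h dosing, reporter mRNA was quantified by RT-PCR and capillary electrophoresis, and curves fitted in both directions versus DMSO.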

Test [9] in a line: ATG_Ets_CIS: Attagene CIS-FACTORIAL HepG2 Assay for human Erythroblast Transformation Specific (ETS) (AID 2282941). The note with it: HepG2 ETS cis-reporter transcription; AC50: actives raise or lower the signal unless noted; outcome: actives raise or lower the signal unless noted. A digest of the protocol: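 After transient cis-reporter transfection, HepG2 cells receive test chemical for 24 h. Reporter mRNA levels, measured by RT-PCR and capillary electrophoresis fluorescence, are analysed bidirectionally relative to the DMSO baseline.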

Test [10] has as its target Hepatocyte nuclear factor 3-beta (Homo sapiens) (UniProt Q9Y261). The test is described as follows: ATG_FoxA2_CIS: Attagene CIS-FACTORIAL HepG2 Assay for human Forkhead box A2 (FOXA2) (AID 2282942). The following applies: HepG2 cis-reporter transcription factor activity, 24 h; actives raise or lower the signal. A digest of the protocol:
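Endogenous transcription factor activity was read in HepG2 cells carrying transiently transfected cis-promoter reporter units. After 24 h dosing, reporter mRNA was quantified by RT-PCR and capillary electrophoresis, and values fitted bidirectionally versus DMSO.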

The nature of test [11]: ATG_FoxO_CIS: Attagene CIS-FACTORIAL HepG2 Assay for human Forkhead box O (FoxO) (AID 2282943). The following applies: HepG2 Attagene cis-reporter, FoxO element, mRNA; actives raise or lower the signal. A digest of the protocol:
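24 h chemical exposure, HepG2 with transient cis-MRTU transfection. RNA extraction, oligo(dT) RT, reporter-specific PCR, primer-extension labelling, HpaI digestion, CE fragment analysis; bidirectional fit, DMSO baseline.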

Test [12] in a line: ATG_GATA_CIS: Attagene CIS-FACTORIAL HepG2 Assay for human GATA Binding Protein (AID 2282944). The following applies: HepG2 GATA cis-element reporter, Attagene multiplex mRNA; actives raise or lower the signal. A digest of the protocol:
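DMSO serves as negative control and baseline for bidirectional fitting of reporter mRNA changes. HepG2 cells bearing transiently transfected cis-promoter reporters were exposed 24 h; transcripts detected via RT-PCR and capillary electrophoresis.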

A short description of test [13]: ATG_GLI_CIS: Attagene CIS-FACTORIAL HepG2 Assay for human Zinc Finger Protein GLI1 (AID 2282945). The following applies: HepG2, Attagene cis-factorial reporter mRNA, GLI element; actives raise or lower the signal. A digest of the protocol: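 HepG2 cells transiently transfected with cis-promoter multiplexed reporter units report endogenous transcription factor activity. After 24 h chemical exposure, reporter mRNA was quantified by RT-PCR, 6-FAM labelling, HpaI digestion and capillary electrophoresis, with bidirectional fitting against DMSO.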

A short description of test [14]: ATG_GRE_CIS: Attagene CIS-FACTORIAL HepG2 Assay for human Glucocorticoid Response Elements (GRE) (AID 2282947). The note with it: HepG2 GRE cis-reporter, Attagene multiplex mRNA; AC50: actives raise or lower the signal unless noted; outcome: actives raise or lower the signal unless noted. A digest of the protocol:
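HepG2 cells transiently transfected with multiple cis-promoter reporter units measure endogenous TF activity; 24 h compound exposure. Reporter mRNA quantified by RT-PCR, FAM labelling, HpaI digestion and capillary electrophoresis; bidirectional fit vs DMSO baseline.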

The nature of test [15]: ATG_ISRE_CIS: Attagene CIS-FACTORIAL HepG2 Assay for human Interferon Regulatory Factor 1 (IRF1) binding to an Interferon-Stimulated Response Element (ISRE) (AID 2282948). The note with it: HepG2 ISRE cis-reporter (Attagene), mRNA transcription readout; actives raise or lower the signal. A digest of the protocol:
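Quantitation relies on labelled RT-PCR fragments separated by capillary electrophoresis. Human HepG2 cells bearing cis-promoter reporter constructs were treated 24 h; DMSO served as baseline for bidirectional fitting.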

Test [16] is described as follows: ATG_E_Box_CIS: Attagene CIS-FACTORIAL HepG2 Assay for human Enhancer Box (E-box) (AID 2282936). The following applies: HepG2 E-box cis-reporter transcription, actives raise or lower the signal. A digest of the protocol: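 HepG2 cells transiently transfected with multiplexed cis-element reporter units sensing endogenous transcription factor activity; 24 h compound exposure. Reporter mRNA measured by RT-PCR, 6-FAM primer extension, HpaI digestion and capillary electrophoresis; bidirectional fit versus DMSO.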

Test [17] in a line: ATG_M_19_CIS: Attagene CIS-FACTORIAL HepG2 Assay for M19 Transcription Factor (Internal Marker) (AID 2282939). The following applies: HepG2 Attagene CIS-FACTORIAL M19 internal marker reporter; actives raise or lower the signal. An outline of the steps:
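Following a 24 h exposure, RNA from transfected HepG2 cells was reverse-transcribed, PCR-amplified with reporter-specific primers, end-labelled with 6-FAM and HpaI-digested before capillary separation. Values represent gain or loss versus DMSO.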

A short description of test [18]: ATG_ERE_CIS: Attagene CIS-FACTORIAL HepG2 Assay for Estrogen Response Element (ERE) (AID 2282940). The following applies: HepG2 ERE cis-reporter, Attagene RNA transcript; actives raise or lower the signal. An outline of the steps:
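HepG2, transient cis-reporter units, 24 h exposure. RNA isolated, oligo(dT) RT, reporter-specific PCR, FAM extension, HpaI cut, CE detection. Gain/loss-of-signal vs DMSO.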

For test [19], the target named is Bile acid receptor (Homo sapiens) (UniProt Q96RI1). The test is described as follows: ATG_IR1_CIS: Attagene CIS-FACTORIAL HepG2 Assay for human Nuclear Receptor Subfamily 1 Group H Member 4 (NR1H4), IR1 submotif (AID 2282946). The note with it: IR1 reporter transcription, actives raise or lower the signal. An outline of the steps:
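Transient MRTU transfection, HepG2; 24 h dosing; RNA → RT-PCR → 6-FAM primer extension → HpaI digest → capillary electrophoresis fluorescence. Gain/loss of signal fitted relative to DMSO.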

Each structure is given as a SMILES string. Activity calls are given as the source filed them. The calls were made as follows: active = hit-call score of the fitted dose curve at least 0.9, where 1 is the maximum; inactive = score below 0.9.

Sequence of Transcription factor E2F1 (Homo sapiens) (Q01094 whole entry, looked up): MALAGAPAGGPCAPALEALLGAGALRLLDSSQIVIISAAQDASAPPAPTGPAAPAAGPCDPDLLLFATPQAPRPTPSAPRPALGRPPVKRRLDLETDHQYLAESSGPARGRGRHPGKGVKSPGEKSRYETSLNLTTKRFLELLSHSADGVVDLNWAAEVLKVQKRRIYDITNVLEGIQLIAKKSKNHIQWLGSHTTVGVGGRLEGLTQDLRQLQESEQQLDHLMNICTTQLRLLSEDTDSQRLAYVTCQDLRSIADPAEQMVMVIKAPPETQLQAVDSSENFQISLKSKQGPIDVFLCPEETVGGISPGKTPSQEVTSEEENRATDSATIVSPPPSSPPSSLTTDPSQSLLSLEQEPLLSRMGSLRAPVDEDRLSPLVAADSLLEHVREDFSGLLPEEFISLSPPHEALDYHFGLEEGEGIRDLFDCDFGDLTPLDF
Sequence of Hepatocyte nuclear factor 3-beta (Homo sapiens) (Q9Y261 whole entry, looked up): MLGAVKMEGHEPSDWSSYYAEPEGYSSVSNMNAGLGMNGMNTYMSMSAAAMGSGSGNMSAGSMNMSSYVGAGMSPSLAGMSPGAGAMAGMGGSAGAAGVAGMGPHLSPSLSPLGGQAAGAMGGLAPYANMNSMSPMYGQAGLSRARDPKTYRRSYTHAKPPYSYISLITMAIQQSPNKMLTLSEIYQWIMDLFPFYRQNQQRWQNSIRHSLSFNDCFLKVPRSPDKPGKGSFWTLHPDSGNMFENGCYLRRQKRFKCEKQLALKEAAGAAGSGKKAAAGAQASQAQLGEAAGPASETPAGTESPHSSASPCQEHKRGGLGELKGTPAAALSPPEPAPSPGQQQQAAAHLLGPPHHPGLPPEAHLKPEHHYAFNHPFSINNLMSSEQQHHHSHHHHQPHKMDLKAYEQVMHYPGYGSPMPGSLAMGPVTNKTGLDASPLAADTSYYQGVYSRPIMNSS
Sequence of Bile acid receptor (Homo sapiens) (Q96RI1 whole entry, looked up): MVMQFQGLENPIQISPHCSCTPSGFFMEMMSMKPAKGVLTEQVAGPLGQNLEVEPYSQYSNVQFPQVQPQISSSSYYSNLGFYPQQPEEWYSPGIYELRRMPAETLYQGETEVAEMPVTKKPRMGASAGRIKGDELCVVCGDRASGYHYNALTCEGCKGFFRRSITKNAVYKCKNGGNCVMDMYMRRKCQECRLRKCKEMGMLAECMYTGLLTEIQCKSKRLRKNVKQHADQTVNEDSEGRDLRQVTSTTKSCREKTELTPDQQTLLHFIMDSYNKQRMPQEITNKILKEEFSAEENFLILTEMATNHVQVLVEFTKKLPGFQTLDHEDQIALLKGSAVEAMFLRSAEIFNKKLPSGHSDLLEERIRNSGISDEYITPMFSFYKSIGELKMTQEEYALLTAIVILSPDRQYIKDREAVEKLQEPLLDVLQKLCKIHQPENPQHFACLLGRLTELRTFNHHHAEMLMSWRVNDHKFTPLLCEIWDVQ
Sequence of Aryl hydrocarbon receptor (Homo sapiens) (P35869 whole entry, looked up): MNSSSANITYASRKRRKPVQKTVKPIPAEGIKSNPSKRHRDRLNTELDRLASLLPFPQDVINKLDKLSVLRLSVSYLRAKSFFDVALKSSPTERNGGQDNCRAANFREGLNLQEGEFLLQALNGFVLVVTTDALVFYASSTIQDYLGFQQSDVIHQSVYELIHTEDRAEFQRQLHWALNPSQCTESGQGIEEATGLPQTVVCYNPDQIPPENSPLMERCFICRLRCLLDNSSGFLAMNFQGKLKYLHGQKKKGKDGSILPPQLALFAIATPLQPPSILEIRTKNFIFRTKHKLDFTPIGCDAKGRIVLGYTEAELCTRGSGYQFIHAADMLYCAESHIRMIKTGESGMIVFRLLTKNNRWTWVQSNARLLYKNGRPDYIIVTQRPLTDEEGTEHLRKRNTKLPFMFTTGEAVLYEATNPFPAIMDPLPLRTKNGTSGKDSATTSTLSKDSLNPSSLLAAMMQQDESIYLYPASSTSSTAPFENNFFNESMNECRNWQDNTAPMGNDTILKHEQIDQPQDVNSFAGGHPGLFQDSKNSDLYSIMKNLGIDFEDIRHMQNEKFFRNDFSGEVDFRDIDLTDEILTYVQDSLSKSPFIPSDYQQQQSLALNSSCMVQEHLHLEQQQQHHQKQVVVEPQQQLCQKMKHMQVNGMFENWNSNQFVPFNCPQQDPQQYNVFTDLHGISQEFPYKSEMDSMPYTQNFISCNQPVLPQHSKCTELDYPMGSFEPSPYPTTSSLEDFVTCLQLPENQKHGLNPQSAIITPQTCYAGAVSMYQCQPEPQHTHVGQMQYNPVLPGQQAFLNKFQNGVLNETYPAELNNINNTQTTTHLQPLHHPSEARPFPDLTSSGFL

`CCCC=O`: the result in [1], in [2], in [3], in test [4], in test [5] and in [6] was inactive. Moreover, the result in [7], in test [8], in [9], in test [10], in [11] and in [12] was inactive. The compound was called inactive in test [13], in [14] and in test [15].
In the case of `CNNCc1ccc(C(=O)NC(C)C)cc1`, the compound was called inactive in [1], in [2], in [3], in test [4], in test [5] and in test [6]. Moreover, the result in test [16], in test [7], in test [8], in test [9], in [10] and in [11] was inactive. In addition, the compound was classed as inactive in [12], in test [13], in test [14] and in test [15].
The term AC50 denotes the midpoint of the concentration-response curve, whichever way the signal moves. With `C/C=C/C(=O)C1=C(C)CCCC1(C)C`, the AC50 in [1] is 24.6 µM (active); in [2], 72.2 µM (active); in test [3], 27.6 µM (active); in test [5] it was 27.3 µM (active); in [8], 55.4 µM (active); in test [11], 138 µM (active). For the same compound, the results for the AC50 in test [13], in test [19] and in test [15] were 69.7 µM (active), 43.9 µM (active) and 69.9 µM (active), respectively. Besides, the compound was classed as inactive in test [4], in test [6], in [7], in test [17], in test [18] and in test [9]. Moreover, the compound was called inactive in [12] and in test [14].
For the compound `O=P(O)(O)CCC(F)(F)C(F)(F)C(F)(F)C(F)(F)C(F)(F)C(F)(F)C(F)(F)C(F)(F)F`, the outcome in test [1], in [2], in test [3], in test [4], in test [5] and in test [6] was inactive. In addition, the result in test [16], in test [7], in test [8], in [18], in [9] and in [10] was inactive. Further, the compound was called inactive in [11], in test [12], in test [13], in test [19], in [14] and in test [15].
